Test results: PubChem BioAssay AID2685 (National Center for Advancing Translational Sciences (NCATS), 2010)
In all, about 320,000 compounds went through this assay and about 2,100 (0.66%) were called active. About 53% were inconclusive and are not listed. The call rests on the fitted dose curve; in most records, active means well fitted inhibition curve with a large enough effect in the signal ratio, with a control signal flat (not every such curve was filed as active); inconclusive means small, poorly fitted or top-dose-only effect, or effect the other way, or a change in a side signal; inactive means flat fitted curve, though single readings scatter; the % refers to the signal ratio. The list comes from a sample in which actives are over-represented; it also holds similar structures and randomly drawn compounds.

Assay: qHTS Assay for Lipid Storage Modulators in Drosophila S3 Cells;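 on cell number change: cells counted by Cell Tracker Red CMTPX staining in the red channel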; on lipid storage change, negative = inhibition: on the % scale 0 is the no-effect control and ±100 the full control effect
Conditions: BODIPY lipid droplet fluorescence, 18-24 h, cells fed with added oleic acid; cell number change: measured here: cell count max response; series mostly up to 46.1 µM
Summary of the method: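 Drosophila S3 cells got compounds at several concentrations plus oleic acid (400 uM solution). Laser-scanning cytometry with 488 nm excitation read lipid droplets at 500-530 nm and cells at 575-640 nm. Percent activity was relative to 20 uM Triacsin C.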
Potency means the concentration at half of the fitted maximal effect.

SMILES	Potency	cell number change	lipid storage change, negative = inhibition
CCN1CCN(S(=O)(=O)Cc2ccccc2Cl)CC1	inactive	-8.44%	
Cc1ccccc1OCCCCCNCCO	inactive	2.5%	
CSc1nnc2c(n1)[nH]c1c(C)cccc12	inactive	-19.5%	
O=C(Nc1ccc(N2CCCC2)c(Cl)c1)c1ccc([N+](=O)[O-])o1	inactive	2.06%	
O=C(c1ccc(-c2ccccc2)cc1)N1CCN(Cc2ccccn2)CC1	inactive	-0.729%	
CC(=O)Nc1ccc(S(=O)(=O)NC(C)c2nc(-c3ccccc3)no2)cc1 (stereo not drawn)	inactive	16.2%	
COc1ccccc1-[n+]1c(C)cc(/C=C2\Sc3ccccc3N2C)cc1C	0.082 µM (active)	-16.5%	
COc1cccc(CN2CCSCC2)c1	inactive	8.55%	
Cc1cc(-n2nc(C)cc2C)n2nc(C)c(-c3ccc(Cl)cc3)c2n1	inactive	1.87%	
CN(c1ccccc1)S(=O)(=O)c1ccc(C(=O)OCC(=O)N2CCOCC2)cc1	inactive		
Cc1cc(-n2cnnn2)cc(C)c1S(=O)(=O)N(C)c1ccccc1	10.3 µM (active)	1.61%	
CC1CC(C)CN(C(=O)COC(=O)Cc2c[nH]c3ccccc23)C1 (stereo not drawn)	inactive		
CCc1ccc(/C=C2\SC(=S)N(CCC(=O)NC3=NCCS3)C2=O)cc1	inactive		
COCCn1c(SCC(=O)Nc2cc(C)cc(C)c2)nc2ccccc2c1=O	2.06 µM (active)	-20.8%	
COc1ccc(-n2c(=O)cc(N3CCN(Cc4ccccc4)CC3)[nH]c2=O)cc1	inactive	-3.15%	
COC(=O)c1ccc(CON2C(=O)c3ccccc3C2=O)cc1	inactive	-3.96%	
Cc1nn(-c2ccccc2)c(C)c1-c1ccccc1O	7.31 µM (active)	-20.1%	
COc1ccc(CN2CCCC(C(=O)N3CCCCC3)C2)c(OC)c1 (stereo not drawn)	18.4 µM (active)	-9.62%	
N#C/C(=C\c1cccc([N+](=O)[O-])c1)c1nnc2n1CCCCC2	4.11 µM (active)		
O=C(NNS(=O)(=O)c1ccccc1)c1ccc([N+](=O)[O-])cc1	inactive	3.57%	
CCN(Cc1ccncc1)C(=O)c1cc(COc2ccc(F)cc2F)on1	inactive	-20.5%	
CC12CCC(=O)N1C(C(=O)OCC(=O)Nc1cccc(S(=O)(=O)N3CCCCCC3)c1)CS2 (stereo not drawn)	inactive		
CCOc1ccc(NC(=O)c2cc(S(=O)(=O)N3CCOCC3)cs2)cc1	inactive	-10.9%	
O=C(CCC(=O)c1ccc(Cl)cc1)NCc1ccccc1	inactive	-20.1%	

SMILES	Potency	cell number change	lipid storage change, negative = inhibition
O=C(Cc1ccc(Cl)c(Cl)c1)Nc1ccc(S(=O)(=O)Nc2ncccn2)cc1	inactive	8.75%	
O=C(CNS(=O)(=O)c1cccc2nonc12)NCc1ccc(F)cc1	inactive		
CCOc1ccc(N(CC(=O)NC2CCCC2)S(=O)(=O)c2ccccc2)cc1	2.59 µM (active)	-7.14%	
Cc1cccc(C)c1NC(=O)CN(C)C(=O)c1cccc(-n2cccc2)c1			9.6% [at 0.0737 µM] (inactive)
CCCn1c(SCC(=O)Nc2ccc(NC(C)=O)cc2)nc2c1c(=O)n(C)c(=O)n2C	inactive	7.69%	
O=C(NN(C(=O)C1CC1)c1nc2ccccc2s1)C1CC1	inactive	4.43%	
CCCCC[C@H]1CN(C2CCCCC2)C(=O)[C@@H]1CC(=O)NCc1ccccc1	16.4 µM (active)	-8.08%	
CC(C)(C)c1cc(C(=S)N2CCN(CCO)CC2)cc(C(C)(C)C)c1O	inactive		
CC(C)C12CN3CC(C(C)C)(CN(C1)C3(C)C)C2=O	inactive	8.23%	
CC(=O)Cn1c(C(F)(F)F)nc2ccccc21	inactive	-7.24%	
O=S(=O)(Nc1ccc2nc(N3CCOCC3)sc2c1)c1ccc(Cl)cc1	inactive	-15.7%	
CCCCc1nc2ccccc2c(=O)n1NC(=O)c1c(O)c2ccccc2n(C)c1=O	inactive	-2.66%	
O=C(COC(=O)Cn1cnc2ccccc21)Nc1cccc(S(=O)(=O)N2CCOCC2)c1	inactive	-0.979%	
COc1ccc(N2CCN(c3nc(Cl)nc(N4CCOCC4)n3)CC2)cc1	inactive	-11.2%	
CNC(=S)N(Cc1cc2ccc(OC)cc2[nH]c1=O)CC1CCCO1 (stereo not drawn)	inactive	-8.74%	
CCn1c2ccccc2c2nc3cc(C(=O)O)ccc3nc21	0.58 µM (active)	-24.2%	
O=C(Nc1ccc2c(c1)OCCO2)c1ccc(Cl)cc1Cl	inactive	-12.4%	
Cc1ccccc1NC(=O)CN1C(=O)N/C(=C\c2ccc(N3CCOCC3)c(F)c2)C1=O	inactive	-7.47%	
Fc1ccc(-c2csc(-c3ccncc3)n2)cc1	inactive	8.89%	
O=C1CCCC2(O)C1C(c1cccc(Br)c1)NC(=O)N2Cc1ccccc1 (stereo not drawn)	inactive	1.15%	
O=S(=O)(c1cccc2nsnc12)N1CCN(C/C=C/c2ccccc2)CC1	inactive	7.87%	
Cc1ccc2c(CN3CC(C)CC(C)C3)cc(=O)oc2c1 (stereo not drawn)	1.16 µM (active)	4.5%	
O=C(NCc1nc2ccccc2[nH]1)C1=C[C@H](c2csc3ccccc23)C[C@H](OCc2ccc(CO)cc2)O1	inactive	13.4%	
COc1cccc(Oc2cn[nH]c2-c2ccc(OCC(=O)NN)cc2O)c1	inactive	0.872%	
